# Data reported in paper PMC7862700, “An all-to-all approach to the identification of sequence-specific readers for epigenetic DNA modifications on cytosine”.
# Tests used:
# Assay in all cases: DAPPL (digital affinity profiling via proximity ligation, sequencing); 10 mM Tris-HCl pH 7.5, 50 mM NaCl, 1 mM DTT, 4% glycerol, room temperature, 30 min; GST-TFs on glutathione beads, 16-mer random dsDNA library, 0.1% formaldehyde crosslink after washing; high values mean tight binding
# Settings in all cases: protein: recombinant; tags: N-terminal GST; dsDNA, one strand shown
# ETV2 = target: T1, ETV2 (Homo sapiens, UniProt O00321 1-342)
# T1 sequence: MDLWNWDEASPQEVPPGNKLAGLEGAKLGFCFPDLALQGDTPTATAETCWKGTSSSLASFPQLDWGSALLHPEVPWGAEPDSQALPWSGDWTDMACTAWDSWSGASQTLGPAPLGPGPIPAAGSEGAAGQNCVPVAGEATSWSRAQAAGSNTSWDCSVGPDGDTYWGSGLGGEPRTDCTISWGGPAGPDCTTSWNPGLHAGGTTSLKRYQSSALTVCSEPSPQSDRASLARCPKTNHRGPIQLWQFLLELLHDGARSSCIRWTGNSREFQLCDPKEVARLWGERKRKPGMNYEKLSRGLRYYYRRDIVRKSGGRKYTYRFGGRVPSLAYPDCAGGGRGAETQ
# How it was run: (§1)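 A tag-only sample was pooled with DNA-barcoded human transcription factors that had been expressed in yeast as GST fusions and captured on glutathione beads. The pools were incubated for 30 min at room temperature with 200 nmole of a random double-stranded 16-mer DNA library in Tris/NaCl/DTT/glycerol buffer, then washed, crosslinked with 0.1% formaldehyde, proximity-ligated (BsaI/T4 ligase, 1 h, 37 °C), PCR-amplified and sequenced on an Illumina NextSeq500. Binding signal is each hexamer's read frequency for a factor divided by its frequency for the tag-only sample.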
# ELF3 = target: T2, ELF3 (Homo sapiens, UniProt P78545 1-371)
# T2 sequence: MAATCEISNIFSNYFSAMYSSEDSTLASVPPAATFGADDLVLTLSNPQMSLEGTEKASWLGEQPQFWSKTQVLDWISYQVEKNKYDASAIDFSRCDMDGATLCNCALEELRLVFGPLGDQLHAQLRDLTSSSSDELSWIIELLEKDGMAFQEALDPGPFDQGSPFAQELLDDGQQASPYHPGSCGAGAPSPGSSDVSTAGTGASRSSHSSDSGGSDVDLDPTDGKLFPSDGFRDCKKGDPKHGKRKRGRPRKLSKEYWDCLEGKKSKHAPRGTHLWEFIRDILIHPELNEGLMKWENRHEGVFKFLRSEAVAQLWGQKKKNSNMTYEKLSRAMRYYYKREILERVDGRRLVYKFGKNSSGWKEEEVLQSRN
# How it was run: as §1
# ETV1 = ETV1 (Homo sapiens, UniProt P50549 1-477)
# Sequence of ETV1 (P50549 whole entry): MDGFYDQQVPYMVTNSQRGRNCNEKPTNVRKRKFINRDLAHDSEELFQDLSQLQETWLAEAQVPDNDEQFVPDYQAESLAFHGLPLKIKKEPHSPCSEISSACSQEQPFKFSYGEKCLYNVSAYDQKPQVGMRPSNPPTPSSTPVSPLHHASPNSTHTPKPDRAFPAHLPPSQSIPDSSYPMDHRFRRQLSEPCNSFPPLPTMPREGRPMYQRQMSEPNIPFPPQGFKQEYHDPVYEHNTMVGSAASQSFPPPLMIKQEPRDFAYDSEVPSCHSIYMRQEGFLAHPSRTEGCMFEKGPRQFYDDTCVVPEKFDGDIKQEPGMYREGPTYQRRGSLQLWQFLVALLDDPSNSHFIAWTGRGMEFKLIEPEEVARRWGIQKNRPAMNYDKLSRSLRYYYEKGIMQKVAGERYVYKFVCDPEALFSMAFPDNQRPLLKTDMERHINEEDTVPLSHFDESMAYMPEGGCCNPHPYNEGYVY
# How it was run: as §1
# ERF = target: T3, ERF (Homo sapiens, UniProt P50548 1-548)
# T3 sequence: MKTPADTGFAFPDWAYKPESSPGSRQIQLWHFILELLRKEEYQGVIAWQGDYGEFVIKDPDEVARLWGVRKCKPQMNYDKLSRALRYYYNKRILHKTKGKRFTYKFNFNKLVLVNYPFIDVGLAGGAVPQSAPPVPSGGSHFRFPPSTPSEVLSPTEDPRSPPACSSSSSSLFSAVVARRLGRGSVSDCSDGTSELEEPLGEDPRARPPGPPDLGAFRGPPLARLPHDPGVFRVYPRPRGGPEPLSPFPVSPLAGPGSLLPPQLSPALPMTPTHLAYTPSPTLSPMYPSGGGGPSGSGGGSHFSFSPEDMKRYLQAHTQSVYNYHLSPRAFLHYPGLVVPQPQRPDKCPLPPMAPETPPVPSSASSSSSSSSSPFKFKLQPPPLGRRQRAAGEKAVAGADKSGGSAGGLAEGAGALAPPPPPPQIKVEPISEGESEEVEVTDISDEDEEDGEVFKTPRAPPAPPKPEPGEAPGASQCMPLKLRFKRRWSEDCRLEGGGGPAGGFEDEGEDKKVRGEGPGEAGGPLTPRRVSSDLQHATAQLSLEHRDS
# How it was run: as §1
# ETV3L = target: T4, ETV3L (Homo sapiens, UniProt Q6ZN32 1-361)
# T4 sequence: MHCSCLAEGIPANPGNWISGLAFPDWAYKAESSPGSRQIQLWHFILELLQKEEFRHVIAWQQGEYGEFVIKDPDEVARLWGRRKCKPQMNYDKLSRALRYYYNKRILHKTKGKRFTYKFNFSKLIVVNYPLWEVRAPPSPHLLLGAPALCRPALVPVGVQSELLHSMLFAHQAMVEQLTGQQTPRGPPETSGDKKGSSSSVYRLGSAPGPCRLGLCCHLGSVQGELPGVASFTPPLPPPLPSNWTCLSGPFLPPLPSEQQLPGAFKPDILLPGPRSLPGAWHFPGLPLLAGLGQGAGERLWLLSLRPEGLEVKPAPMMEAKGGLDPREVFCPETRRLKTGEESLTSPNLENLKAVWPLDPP
# How it was run: as §1
# ETS2 = target: T5, ETS2 (Homo sapiens, UniProt P15036 1-469)
# T5 sequence: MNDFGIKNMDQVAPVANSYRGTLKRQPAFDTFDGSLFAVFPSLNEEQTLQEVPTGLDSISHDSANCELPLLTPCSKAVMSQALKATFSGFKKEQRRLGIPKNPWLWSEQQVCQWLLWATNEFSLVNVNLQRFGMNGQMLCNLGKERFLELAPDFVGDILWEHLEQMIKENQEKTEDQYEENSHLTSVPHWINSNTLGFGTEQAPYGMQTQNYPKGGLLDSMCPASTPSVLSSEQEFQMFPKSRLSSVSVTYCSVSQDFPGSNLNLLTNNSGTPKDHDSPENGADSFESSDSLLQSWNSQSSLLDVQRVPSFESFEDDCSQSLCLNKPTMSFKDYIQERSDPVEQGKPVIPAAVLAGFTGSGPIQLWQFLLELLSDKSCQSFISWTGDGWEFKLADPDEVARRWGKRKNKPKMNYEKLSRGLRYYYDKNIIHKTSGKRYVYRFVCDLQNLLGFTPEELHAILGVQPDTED
# How it was run: as §1
# SPDEF = target: T6, SPDEF (Homo sapiens, UniProt O95238 1-335)
# T6 sequence: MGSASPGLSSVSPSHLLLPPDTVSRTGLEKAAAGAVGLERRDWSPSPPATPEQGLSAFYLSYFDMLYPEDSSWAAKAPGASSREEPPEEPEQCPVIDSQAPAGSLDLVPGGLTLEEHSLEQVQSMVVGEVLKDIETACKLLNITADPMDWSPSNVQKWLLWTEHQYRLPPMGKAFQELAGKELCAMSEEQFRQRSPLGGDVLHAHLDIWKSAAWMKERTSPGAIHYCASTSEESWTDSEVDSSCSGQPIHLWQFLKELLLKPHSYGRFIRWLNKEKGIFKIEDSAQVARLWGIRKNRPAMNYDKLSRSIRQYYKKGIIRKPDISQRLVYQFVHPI
# How it was run: as §1
# ETV7 = target: T7, ETV7 (Homo sapiens, UniProt Q9Y603 1-341)
# T7 sequence: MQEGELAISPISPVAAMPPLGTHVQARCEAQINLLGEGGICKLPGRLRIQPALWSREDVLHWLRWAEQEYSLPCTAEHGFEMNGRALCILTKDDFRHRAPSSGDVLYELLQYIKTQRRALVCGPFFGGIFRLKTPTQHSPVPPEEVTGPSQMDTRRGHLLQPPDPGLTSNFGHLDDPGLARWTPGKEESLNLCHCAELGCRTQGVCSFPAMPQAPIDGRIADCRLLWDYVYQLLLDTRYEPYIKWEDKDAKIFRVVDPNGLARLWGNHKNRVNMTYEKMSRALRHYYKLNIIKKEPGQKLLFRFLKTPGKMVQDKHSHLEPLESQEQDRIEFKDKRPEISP
# How it was run: as §1
# ETV3 = target: T8, ETV3 (Homo sapiens, UniProt P41162-2 1-143)
# T8 sequence: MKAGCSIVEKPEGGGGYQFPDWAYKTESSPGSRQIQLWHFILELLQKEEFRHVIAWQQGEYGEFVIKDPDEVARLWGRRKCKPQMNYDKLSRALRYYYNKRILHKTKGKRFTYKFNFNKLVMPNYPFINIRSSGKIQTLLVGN
# How it was run: as §1
# ETV6 = ETV6 (Homo sapiens, UniProt P41212 1-452)
# Sequence of ETV6 (P41212 whole entry): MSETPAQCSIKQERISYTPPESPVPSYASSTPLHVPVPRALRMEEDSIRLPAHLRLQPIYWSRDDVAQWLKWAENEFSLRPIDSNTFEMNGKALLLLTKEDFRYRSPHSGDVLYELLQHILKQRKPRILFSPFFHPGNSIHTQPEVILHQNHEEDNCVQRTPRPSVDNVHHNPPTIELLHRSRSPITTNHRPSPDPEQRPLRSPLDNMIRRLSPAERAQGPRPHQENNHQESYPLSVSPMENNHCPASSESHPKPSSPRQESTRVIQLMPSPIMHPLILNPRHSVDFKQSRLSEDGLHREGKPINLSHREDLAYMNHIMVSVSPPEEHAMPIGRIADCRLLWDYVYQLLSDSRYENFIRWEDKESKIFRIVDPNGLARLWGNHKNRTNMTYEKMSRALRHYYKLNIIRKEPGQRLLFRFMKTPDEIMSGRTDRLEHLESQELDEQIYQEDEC
# How it was run: as §1
sequence,measurement,setting,value
AAGATC,binding signal,ETV2,"1.13 fold enrichment (6-mer frequency, TF over GST control)"
same,binding signal,ELF3,"1.15 fold enrichment (6-mer frequency, TF over GST control)"
same,binding signal,ETV1,"1.08 fold enrichment (6-mer frequency, TF over GST control)"
same,binding signal,ERF,"1.12 fold enrichment (6-mer frequency, TF over GST control)"
same,binding signal,ETV3L,"1.03 fold enrichment (6-mer frequency, TF over GST control)"
same,binding signal,ETS2,"1.05 fold enrichment (6-mer frequency, TF over GST control)"
same,binding signal,SPDEF,"1.27 fold enrichment (6-mer frequency, TF over GST control)"
same,binding signal,ETV7,"1.08 fold enrichment (6-mer frequency, TF over GST control)"
same,binding signal,ETV3,"1.12 fold enrichment (6-mer frequency, TF over GST control)"
same,binding signal,ETV6,"1.01 fold enrichment (6-mer frequency, TF over GST control)"
